# Screens from PubChem BioAssay.
# Shown is part of a subset that was picked to be rich in hits.
# LASV entry inh: qHTS for Inhibitors of binding or entry into cells for Lassa Virus | Lassa virus pseudotype entry inhibition, cell reporter | Potency, µM (doses to about 37.9 µM), for the others: top-dose activity change, negative = inhibition, actives largely listed as inhibitors | 300,000 compounds, 1.2% hits | AID 540256, 2011; calls by dose curve; tested in HEK293 cells; further: potency means the concentration at half of the fitted maximal effect; on the % scale 0 is the no-effect control and ±100 the full control effect; nearly all actives have a fitted effect of over 50% in size
# MARV entry inh: qHTS for inhibitors of binding or entry into cells for Marburg Virus | Potency, µM (top dose mostly 37.8 µM), for inactives: at the highest dose activity change, negative = inhibition, actives largely listed as inhibitors | Marburg virus pseudotyped entry inhibition, cell reporter | 300,000 compounds, 1.8% hits | AID 540276, 2011; calls by dose curve; tested in HEK293 cells; further: potency means the concentration at half of the fitted maximal effect; on the % scale 0 is the no-effect control and ±100 the full control effect
# Shiga toxin inh: A qHTS for Small Molecule Inhibitors of Shiga Toxin; Vero cells, Shiga toxin protein synthesis inhibition reporter; inhibition, % at 38.7 µM; 290,000 compounds, 9.2% hits; in the data active means inhibition mostly above about 28%, no sharp cut-off; inactive means mostly below about 43%; further: 0% is about no effect
# VACV Venus inh: qHTS for Stage-Specific Inhibitors of Vaccinia Orthopoxvirus: Venus Reporter Primary qHTS | Vaccinia virus Venus reporter expression, fluorescence | Potency, µM (top dose mostly 36.5 µM), inactives show top-dose activity change, negative = inhibition, hits mostly inhibitors | 330,000 compounds, 0.46% hits | AID 720580, 2013; calls by dose curve; tested in A549 cells; further: potency means the concentration at half of the fitted maximal effect; on the % scale 0 is the no-effect control and ±100 the full control effect; nearly all actives have a fitted effect of over 30% in size
# CHX counter: Cycloheximide Counterscreen for Small Molecule Inhibitors of Shiga Toxin; cell reporter, cycloheximide protein synthesis inhibition counterscreen; max response, %; 300,000 compounds, 12% hits; in the data active means max response mostly above about 13%, no sharp cut-off; inactive means mostly below about 14%; further: read at 38.3 µM for the half of the compounds with a filed dose; 0% is about no effect
# Vaccinia mCherry: qHTS for Stage-Specific Inhibitors of Vaccinia Orthopoxvirus: mCherry Reporter Primary qHTS | AID 720579, 2013 | Potency, µM (highest dose often 36.5 µM), without a hit: at the highest dose activity change, negative = inhibition, usual class: inhibitors | Vaccinia virus mCherry reporter infection, fluorescence | 310,000 compounds, 0.63% hits; calls by dose curve; tested in A549 cells; further: potency means the concentration at half of the fitted maximal effect; on the % scale 0 is the no-effect control and ±100 the full control effect; nearly all actives have a fitted effect of over 35% in size
# * hit, by the source's call; i = inactive; ? = inconclusive; nt = no result shown; [ ] = dose if it differs, or a comment.
SMILES,LASV entry inh,MARV entry inh,Shiga toxin inh,VACV Venus inh,CHX counter,Vaccinia mCherry
Cc1ccc(S(=O)(=O)Nc2nc3c(s2)C(=O)CC(C)(C)C3)cc1,-8%,12%[46.1 µM],-15,-4%,9,-6%
CN(Cc1ccccc1)C(=O)COC(=O)c1cc(S(=O)(=O)N(C)C)ccc1N1CCCC1,-24%,10%[46.1 µM],nt,-13%,nt,-22%
N/C(=N\OC(=O)CCC1CCCC1)c1ccncc1,11%,16%[46.1 µM],80,-15%,20*,-13%
CC(C)(C)C(=O)Nc1nc2ccc(S(C)(=O)=O)cc2s1,0%,3%[46.1 µM],78*,-24%,36*,-2%
Cc1ccc(C)c(OCC(=O)O/N=C(\N)c2cccnc2)c1,-15%[46.1 µM],2%[46.1 µM],49,31%,19*,13%
COc1ccc(SC[C@H](CC(C)C)N2CCN(C)CCC2=O)cc1,nt,nt,75*,-8%,17*,i
CC(=O)c1c(C)[nH]c(C(=O)OCc2ccc([N+](=O)[O-])cc2)c1C,2%[46.1 µM],-4%[46.1 µM],56*,-28%,15*,?
Cc1ccc(C(=O)NNC(=O)CCN2C(=O)C3CCCCC3C2=O)cc1 (stereo not given),-1%,?,-12,-14%,-2,-10%
CC1(C)Cc2nc3sc4c(N(CCO)CCO)ncnc4c3cc2CO1,0%,4%,29,-12%,21*,i
COC(=O)C1=C(c2ccccc2)c2ccccc2S(=O)(=O)N1CC(=O)Nc1cc(C)ccc1C,?,-22%[46.1 µM],nt,-10%,nt,-14%
CCc1ccc(OCC(=O)N/N=C(\C)c2ccc(OC(F)F)cc2)cc1,?,0%,31,-12%,-1,i
Cc1ccc(NC(=O)NCCCN2CCCC2=O)cc1,15%,19%,30,nt,14*,nt
COc1cccc(C(=O)c2ccccc2C(=O)O)c1,nt,nt,nt,1%,nt,10%
CC1Nc2ncnc(N3CCOCC3)c2N(Cc2ccccc2)C1=O (stereo not given),nt,nt,nt,-1%,nt,-15%
Cc1ccc(NC(=S)NCc2ccccn2)cc1,6%,-3%,108*,-3%,38*,nt
CC(C)N1CCCC(C)(C(=O)Nc2ccc3c(c2)OCO3)C1 (stereo not given),nt,nt,nt,-5%,nt,10%
Cc1c([C@@H](Nc2ccccn2)c2ccccc2)c(=O)n(-c2ccccc2)n1C,nt,22%,nt,nt,nt,nt
Fc1ccccc1N1CCN(c2ncc3c(n2)CCN(Cc2cc(Br)cs2)C3)CC1,?,nt,nt,-18%,nt,-14%
CCOC(=O)c1c(C)oc2c1c1c(c3ccccc32)OCN(Cc2ccccn2)C1,?,1%,89*,-13%,35*,-18%[1.46 µM]
CCc1noc(C)c1C(=O)Nc1nc2ccc(S(C)(=O)=O)cc2s1,-5%,-8%,nt,0%,nt,0%
Cc1nn(-c2ccccc2)c(C)c1/C=N/n1c(-c2ccccc2Br)n[nH]c1=S,13µM*,?,15,-16%,9,-7%
COc1cccc(C(=O)Nc2ccc3oc(-c4cccc5c(Br)cccc45)nc3c2)c1,-9%[46.1 µM],nt,nt,-3%,nt,-20%
COc1cccc(C(=O)Nc2cc3c(cc2Cl)OCCCO3)c1,-30%,?,84*,-3%,76*,i
N/C(=N\OC(=O)c1ccccc1[N+](=O)[O-])c1ccccn1,?,?,26,-2%,12,-7%
Oc1ccccc1C=Nc1ccccc1-c1nc2ccccc2[nH]1,?,?,75*,-6%,38*,-23%
SMILES,LASV entry inh,MARV entry inh,Shiga toxin inh,VACV Venus inh,CHX counter,Vaccinia mCherry
CCOC(=O)C(=Cc1ccc(Br)cc1)C(=O)OCC,?,?,-18,14µM*,-10,?
CCc1ccc(NC(=O)CSC2=C(C#N)[C@H](c3ccco3)C3=C(CCCC3=O)N2)cc1,nt,-29%,nt,nt,nt,nt
CCOC(=O)c1c(C)[nH]c(C(=O)OC(C)C(=O)NCc2ccccc2)c1C (stereo not given),?,9%,nt,-18%,nt,i
COc1ccc(/C=N/NC(=O)CSc2ccccn2)cc1OC,-4%,18%[46.1 µM],30*,-10%[7.34 µM],23*,1%[7.34 µM]
Cc1ccc(C)c(OCCCC(=O)N2CCOCC2)c1,2%,10%,44*,nt,27*,nt
O=[N+]([O-])c1ccc(N/N=C\c2cccnc2)nc1,17%,-8%,7,nt,6,nt
O=C(COC(=O)c1n[nH]c2ccccc12)c1cc(F)ccc1F,-14%,-20%[46.1 µM],44*,-1%,30*,5%
CC(=O)OCCNc1cc(Sc2nc3ccccc3[nH]2)c2nonc2c1[N+](=O)[O-],0%,24%,-10,112µM*,-2,?
Cc1cccc(Nc2nc(-c3ccc(O)cc3O)cs2)n1,-29%[46.1 µM],?,109*,-21%,38*,?
N#CCCN1CCN(C2=NC(=O)/C(=C\c3cccs3)S2)CC1,2%,?,29,-16%,21*,-19%
CCN(CC)c1ccc(C(=C2C=CC(=[N+](CC)Cc3cccc(S(=O)(=O)[O-])c3)C=C2)c2ccc(N(CC)Cc3cccc(S(=O)(=O)O)c3)cc2)cc1,nt,nt,-12,nt,-4,nt
CSc1ccc(-c2ccc(C(=O)NCC3CCCO3)c(N3CCC(O)CC3)n2)cc1 (stereo not given),nt,nt,nt,5%,nt,-12%
Oc1sc(C=Nc2ccc(F)cc2)c2ccccc12,-18%,-13%,13*,nt,57*,nt
COc1cc(OC)c(N(C)C(=O)Cn2ncc3c([nH]c4ccccc43)c2=O)cc1Cl,-5%[46.1 µM],nt,nt,-2%,nt,3%
CCOC(=O)C1CCN(Cc2cnc(Oc3ccc(C(C)(C)C)cc3)s2)CC1,9.2µM*,3%,7,nt,-2,nt
C=CCOC(=O)N[C@H](C(C(=O)OC)=C(C)NCc1ccccc1)c1cccc(OC)c1,nt,-13%[14.2 µM],nt,nt,nt,nt
CCC1CN(CC(=O)NC(C)c2cn(C)nc2C)Cc2cc(OC)ccc2O1 (stereo not given),nt,nt,nt,3%,nt,-9%
CS(=O)(=O)Nc1ccc(C2=NN(C(=O)c3ccco3)C(c3cccc(F)c3)C2)cc1 (stereo not given),?,11µM*,-21,-23%,6,-8%
COC(=O)CN1C(=O)S/C(=C/c2ccc(N3CCCCC3)o2)C1=O,?,12%,-3,nt,9,nt
O=C(CCc1ccccc1)NCC(c1ccco1)N1CCc2ccccc21 (stereo not given),?,?,nt,?,nt,-11%
O=C(N/N=C\c1ccc(-c2ccccc2[N+](=O)[O-])o1)C1COc2ccccc2O1 (stereo not given),1%,?,-14,-22%,-7,-12%
c1ccc(-c2noc(C34CC5CC(CC(C5)C3)C4)n2)nc1,?,-9%[46.1 µM],100*,-16%,34*,-8%
